Out of some 1,500 compounds screened, about 460 (31%) were called active. Not shown: some 1% with an inconclusive outcome.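 The calls were made as follows: active = curve reaches 40% activation over neutral controls at an AC40 no higher than the top valid tested concentration; inconclusive = no clear call, values can overlap the other calls; inactive = signal moving opposite to the expected increase, and the rest.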 A selection follows. Measured potencies and affinities stand elsewhere.
Experiment: GLuc-reported insulin release enhancers, glucose-stimulated beta cells – cell-based, INS-1E, Gaussia luciferase, luminescence, cherry-pick, set 2, dose response (AID 977607);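 also: 0% = median of the plate neutral control wells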
Conditions: INS-1E GLuc insulin secretion reporter, 2-3 h, hits give high values; at 35 µM, 100% = signal doubled over neutral wells unless noted

Max activation, inactive:
COc1ccc(C2=NOC(C(=O)NCc3ccccn3)C2)cc1OC (stereo unspecified) 31.6%, Cn1c(=O)c2[nH]c(SCc3ccccn3)nc2n(C)c1=S -21.4% [at 11 µM, 100% = signal doubled over neutral wells], Fc1ccc(-c2csc3nnc(SCc4cccnc4)n23)cc1 18.4%, O=S1(=O)c2ccccc2OC(COCc2ccccc2)CN1C1CC1 (stereo unspecified) -28.4%, CCN(CC)C(=O)c1ccccc1NS(=O)(=O)c1ccc(C)cc1 -13.4% [at 0.0016 µM, 100% = signal doubled over neutral wells], Cn1c(N)c(C(c2ccccc2)c2c(N)n(C)c(=O)n(C)c2=O)c(=O)n(C)c1=O 17.9% [at 0.005 µM, 100% = signal doubled over neutral wells], CC(C)c1ccc(NC2CCCN(C(=O)c3cccnc3)C2)cc1 (stereo unspecified) -13.8% [at 0.42 µM, 100% = signal doubled over neutral wells], CCCc1nc(N)sc1C(=O)OCC -11.4% [at 1.2 µM, 100% = signal doubled over neutral wells], CCOC(=O)c1nc(-c2ccccc2)oc1N(C)C -16.2% [at 1.2 µM, 100% = signal doubled over neutral wells], Nc1nc(SCc2nc3scc(-c4ccccc4)c3c(=O)[nH]2)n[nH]1 50.6%, Cc1cc(C)n2ncc(-c3cccc(Br)c3)c2n1 -17% [at 0.0016 µM, 100% = signal doubled over neutral wells], Cc1nc(N)c(C#N)c(-c2cccnc2)c1-c1ccccc1 45.7% [at 11 µM, 100% = signal doubled over neutral wells], CC1CCc2nc(N)c(C#N)c(-c3ccncc3)c2C1 (stereo unspecified) 21.5%, N#Cc1c(-c2ccco2)cc(C2CC2)nc1N 25.6%, Cc1ccc(C(=O)n2nc(-c3cccnc3)nc2N)cc1 23.7%, O=c1cc(-c2cccc(Br)c2)nc(-c2ccccc2F)o1 -17.1% [at 11 µM, 100% = signal doubled over neutral wells], Cc1cccc(C)c1OCCCn1ccnc1 41% [at 0.046 µM, 100% = signal doubled over neutral wells], O=C(CC1SC2=NCCN2C1=O)Nc1ccc(Br)cc1 (stereo unspecified) -22.5% [at 0.42 µM, 100% = signal doubled over neutral wells], Cc1ccc(NC(=O)CN(C(=O)N2CCN(C)CC2)S(=O)(=O)c2ccc(C)cc2)cc1 -21.9% [at 1.2 µM, 100% = signal doubled over neutral wells], Cc1cc(S(=O)(=O)Nc2nc(CN3CCOCC3)nc3sc4c(c23)CCC4)ccc1F -12.9% [at 0.135 µM, 100% = signal doubled over neutral wells], C=CCc1ccccc1Oc1cc(OC)nc(N)n1 -22% [at 1.2 µM, 100% = signal doubled over neutral wells], COc1ccc(CCNC(=O)C(=O)c2c(C)n(C)c3ccccc23)cc1OC -13.8% [at 1.2 µM, 100% = signal doubled over neutral wells], CCC(C)c1ccccc1OCCn1ccnc1 (stereo unspecified) 16.6% [at 0.005 µM, 100% = signal doubled over neutral wells], COc1ccc(OCCCCN(C)Cc2ccccc2)cc1 -18.5% [at 1.2 µM, 100% = signal doubled over neutral wells], O=C(N/N=C/c1ccc2c(c1)OCO2)c1ccc(Cl)cc1Cl -37.2%, CCC(=O)Nc1sc(Cc2ccc3c(c2)OCO3)c(C)c1C(N)=O -24.2% [at 0.0016 µM, 100% = signal doubled over neutral wells], O=C(Nc1ccc(F)cc1)c1cccnc1Oc1ccccc1 21.8%, CC(C)CCN1CC(O)=C(c2nc(-c3ccc(Cl)cc3)cs2)C1=N -11.3% [at 0.005 µM, 100% = signal doubled over neutral wells], CCCn1c(C)cc(C)c(C#N)c1=O -11.7% [at 1.2 µM, 100% = signal doubled over neutral wells], O=C(O)CC(CC(=O)Nc1ccc(C(=O)O)cc1)c1ccccc1 (stereo unspecified) 11.8% [at 3.8 µM, 100% = signal doubled over neutral wells], CCNc1nc(Oc2ccc(C#N)cc2)cc(C(F)(F)F)n1 -19% [at 0.135 µM, 100% = signal doubled over neutral wells], O=S(=O)(NCc1ccccc1)c1ccc(-n2cccn2)cc1 32% [at 0.135 µM, 100% = signal doubled over neutral wells], Cc1ccc2c(c1)N(C(C)C(=O)NCc1cccs1)C(=O)CO2 (stereo unspecified) 15.9% [at 0.42 µM, 100% = signal doubled over neutral wells], CN1CCCC1CCNC1C2CC3CC(C2)CC1C3 (stereo unspecified) -20.8% [at 0.135 µM, 100% = signal doubled over neutral wells], Cc1ccc(-n2nc3c(c2NC(=O)C2CC2)CS(=O)(=O)C3)cc1 -19.6% [at 0.005 µM, 100% = signal doubled over neutral wells], CC(C)CN(C(=O)C1CCCCC1)C1CCS(=O)(=O)C1 (stereo unspecified) -14.6% [at 3.8 µM, 100% = signal doubled over neutral wells], CC1CCC(NC(=O)C2COc3ccccc3O2)CC1 (stereo unspecified) -17.3% [at 0.135 µM, 100% = signal doubled over neutral wells], O=C(O)C1Cc2c([nH]c3ccccc23)C(c2ccc3c(c2)OCO3)N1 (stereo unspecified) 27.5% [at 0.015 µM, 100% = signal doubled over neutral wells], CC(=O)N1CCN(c2nc(-c3cccs3)nc3ccccc23)CC1 40.4% [at 11 µM, 100% = signal doubled over neutral wells], Cc1nn(-c2ccccc2)c2nc(C(F)F)cc(C(F)F)c12 13.6%, COc1ccc(-c2cnc(N)nc2-c2ccc(OC)cc2)cc1 20.9% [at 11 µM, 100% = signal doubled over neutral wells], Cc1cccn2cc(CCNS(=O)(=O)c3cccs3)nc12 -22.2% [at 0.42 µM, 100% = signal doubled over neutral wells], Cc1cc(OCC(O)CNC(C)c2ccccc2)ccc1C(C)C (stereo unspecified) 327%, COc1ccccc1C(C)NS(=O)(=O)c1ccc(Cl)nc1 (stereo unspecified) 15.6% [at 3.8 µM, 100% = signal doubled over neutral wells], Cc1cn(CC(C)C)c(=O)n(-c2ccccc2)c1=O 12.2%, Cc1cccc2nc(-c3ccco3)c(Nc3ccccc3)n12 -25.5%, COc1ccc(N2CC(C(=O)N3CCc4ccccc43)CC2=O)cc1 (stereo unspecified) -12.5% [at 0.0016 µM, 100% = signal doubled over neutral wells], COc1ccc(-c2[nH]c3ccccc3c2SCCN)cc1 -28.1%, O=c1c(C(c2ccccc2)c2c(O)sc3ccccc3c2=O)c(O)sc2ccccc12 19.2%, CCCCc1[nH]c(=O)c(C#N)c2c1CCCC2 16.7%, Cc1c(OCC(=O)NCc2ccccn2)ccc2c3c(c(=O)oc12)CCCC3 27.3%, NNc1nc(-c2ccccc2)c2ccccc2n1 -19.6% [at 0.046 µM, 100% = signal doubled over neutral wells], CCn1c(=O)[nH]c(=O)c2c(N)c(C(=O)c3cc(F)ccc3F)sc21 27.3%, COC(=O)N1CCCCC1c1cc(C(=O)NCc2ccc(Cl)c(Cl)c2)no1 (stereo unspecified) -38.9%, CC(C)COc1ccc(Br)cc1CNC(C)(C)C -18.4% [at 11 µM, 100% = signal doubled over neutral wells], COCCN1Cc2cccc(C(=O)NCc3ccccc3OC)c2C1=O -20% [at 0.0016 µM, 100% = signal doubled over neutral wells], CSc1ccc(/C=N/N(C)S(=O)(=O)c2ccc(C)cc2)cc1 -22.1%, Cc1ccc(S(=O)(=O)/N=C2\CN(C)C(=O)N2C)cc1 -21.8% [at 3.8 µM, 100% = signal doubled over neutral wells], CCCc1nc(-c2cc3cc(C)ccc3[nH]c2=O)no1 -13.2% [at 1.2 µM, 100% = signal doubled over neutral wells], O=C(O)c1c(NC(=O)N2CCOCC2)sc2c1CCCC2 -10.1% [at 0.0016 µM, 100% = signal doubled over neutral wells], CCOC(=O)c1c(N)c(C#N)c2n1CCCC2 -17% [at 0.0016 µM, 100% = signal doubled over neutral wells]

Source: PubChem BioAssay AID977607 (Broad Institute, 2014)
